# Test results taken from publication PMC7862700, “An all-to-all approach to the identification of sequence-specific readers for epigenetic DNA modifications on cytosine”.
# Experiments:
# Assay in all cases: DAPPL (digital affinity profiling via proximity ligation, sequencing); 10 mM Tris-HCl pH 7.5, 50 mM NaCl, 1 mM DTT, 4% glycerol, room temperature, 30 min; GST-TFs on glutathione beads, 16-mer random dsDNA library, 0.1% formaldehyde crosslink after washing; high values mean tight binding
# [1] = biological target: T1, FLI1 (Homo sapiens, UniProt Q01543 1-452); details: protein: recombinant; tags: N-terminal GST; dsDNA, one strand shown
# T1 sequence: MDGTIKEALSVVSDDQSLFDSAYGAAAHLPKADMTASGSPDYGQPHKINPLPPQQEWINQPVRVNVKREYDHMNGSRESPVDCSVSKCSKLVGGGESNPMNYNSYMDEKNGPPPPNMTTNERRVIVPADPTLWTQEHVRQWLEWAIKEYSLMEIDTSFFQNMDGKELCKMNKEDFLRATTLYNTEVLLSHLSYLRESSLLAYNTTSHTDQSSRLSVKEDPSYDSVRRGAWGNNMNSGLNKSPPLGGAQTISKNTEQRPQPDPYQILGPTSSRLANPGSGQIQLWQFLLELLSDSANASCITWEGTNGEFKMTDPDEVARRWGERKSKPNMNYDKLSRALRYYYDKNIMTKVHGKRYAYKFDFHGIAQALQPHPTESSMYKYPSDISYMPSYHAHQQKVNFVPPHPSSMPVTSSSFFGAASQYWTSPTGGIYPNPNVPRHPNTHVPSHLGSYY
# How it was run: (§1)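 Beads coated with glutathione captured GST-fused human transcription factors that had been expressed in yeast, and the factors were then given DNA barcodes and pooled with a tag-only sample. The pools were incubated with 200 nmole of a random double-stranded 16-mer DNA library in Tris/NaCl/DTT/glycerol buffer for 30 min at room temperature, washed, crosslinked with 0.1% formaldehyde and proximity-ligated with BsaI/T4 ligase at 37 °C for 1 h. PCR amplification and Illumina NextSeq500 sequencing came last. Binding signal is each hexamer's read frequency for a factor divided by its frequency for the tag-only sample.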
# [2] = biological target: T2, ELK1 (Homo sapiens, UniProt P19419 1-428); details: protein: recombinant; tags: N-terminal GST; dsDNA, one strand shown
# T2 sequence: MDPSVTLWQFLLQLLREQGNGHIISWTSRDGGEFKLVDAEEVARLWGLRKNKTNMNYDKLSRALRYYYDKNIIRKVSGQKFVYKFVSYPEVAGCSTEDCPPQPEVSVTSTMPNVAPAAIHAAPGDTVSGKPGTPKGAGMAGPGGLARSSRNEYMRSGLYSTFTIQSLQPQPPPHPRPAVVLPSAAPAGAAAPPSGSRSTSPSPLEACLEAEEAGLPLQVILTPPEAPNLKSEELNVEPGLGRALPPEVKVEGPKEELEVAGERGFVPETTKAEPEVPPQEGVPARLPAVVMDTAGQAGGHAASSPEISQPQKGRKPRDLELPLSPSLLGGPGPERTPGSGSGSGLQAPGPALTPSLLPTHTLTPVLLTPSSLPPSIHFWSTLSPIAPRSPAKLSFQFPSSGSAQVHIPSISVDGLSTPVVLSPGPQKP
# How it was run: as §1
# [3] = biological target: T3, GABPA (Homo sapiens, UniProt Q06546 1-454); details: protein: recombinant; tags: N-terminal GST; dsDNA, one strand shown
# T3 sequence: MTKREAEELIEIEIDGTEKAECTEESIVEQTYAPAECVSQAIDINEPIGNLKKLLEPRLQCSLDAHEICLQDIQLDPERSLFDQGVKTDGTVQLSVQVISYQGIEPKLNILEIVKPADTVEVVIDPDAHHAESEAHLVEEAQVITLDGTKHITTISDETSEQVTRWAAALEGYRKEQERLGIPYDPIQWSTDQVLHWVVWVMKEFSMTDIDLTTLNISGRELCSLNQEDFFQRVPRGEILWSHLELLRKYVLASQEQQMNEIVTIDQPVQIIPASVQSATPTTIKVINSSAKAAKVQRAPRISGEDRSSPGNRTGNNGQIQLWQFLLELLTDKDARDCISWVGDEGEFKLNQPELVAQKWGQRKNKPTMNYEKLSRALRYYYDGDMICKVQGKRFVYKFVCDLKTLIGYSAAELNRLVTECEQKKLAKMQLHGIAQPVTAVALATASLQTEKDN
# How it was run: as §1
# [4] = biological target: T4, ERG (Homo sapiens, UniProt P11308 1-479); details: protein: recombinant; tags: N-terminal GST; dsDNA, one strand shown
# T4 sequence: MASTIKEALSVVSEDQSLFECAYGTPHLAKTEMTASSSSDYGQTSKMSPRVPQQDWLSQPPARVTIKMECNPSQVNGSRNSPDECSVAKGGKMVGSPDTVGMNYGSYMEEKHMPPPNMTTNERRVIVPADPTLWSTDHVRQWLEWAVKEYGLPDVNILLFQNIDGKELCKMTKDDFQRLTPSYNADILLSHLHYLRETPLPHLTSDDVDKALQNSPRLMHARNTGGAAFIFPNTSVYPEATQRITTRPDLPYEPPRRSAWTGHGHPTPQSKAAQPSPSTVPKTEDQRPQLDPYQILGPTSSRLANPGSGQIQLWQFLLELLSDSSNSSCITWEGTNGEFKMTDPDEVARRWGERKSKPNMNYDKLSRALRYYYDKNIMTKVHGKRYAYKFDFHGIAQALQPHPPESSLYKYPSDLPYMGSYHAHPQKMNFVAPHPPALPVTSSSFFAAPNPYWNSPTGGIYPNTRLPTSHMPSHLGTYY
# How it was run: as §1
# [5] = biological target: ELF1 (Homo sapiens, UniProt P32519 1-619); details: protein: recombinant; tags: N-terminal GST; dsDNA, one strand shown
# Sequence of ELF1 (P32519 whole entry): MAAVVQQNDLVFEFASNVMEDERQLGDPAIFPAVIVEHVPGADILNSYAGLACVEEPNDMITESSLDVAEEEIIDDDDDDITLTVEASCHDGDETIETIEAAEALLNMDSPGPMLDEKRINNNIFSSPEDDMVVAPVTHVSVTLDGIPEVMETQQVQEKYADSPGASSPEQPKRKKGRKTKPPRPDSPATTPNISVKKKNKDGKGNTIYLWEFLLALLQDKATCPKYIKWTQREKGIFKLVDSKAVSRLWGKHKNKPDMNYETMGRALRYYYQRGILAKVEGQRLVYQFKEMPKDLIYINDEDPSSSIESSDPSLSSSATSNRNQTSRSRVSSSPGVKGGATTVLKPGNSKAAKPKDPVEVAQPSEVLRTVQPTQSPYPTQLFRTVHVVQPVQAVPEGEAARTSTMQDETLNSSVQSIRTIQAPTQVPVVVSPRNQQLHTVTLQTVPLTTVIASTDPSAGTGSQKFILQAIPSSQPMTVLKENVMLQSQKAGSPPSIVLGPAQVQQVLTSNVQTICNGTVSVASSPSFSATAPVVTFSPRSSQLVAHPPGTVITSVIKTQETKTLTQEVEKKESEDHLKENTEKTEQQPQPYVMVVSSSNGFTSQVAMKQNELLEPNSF
# How it was run: as §1
# [6] = biological target: T5, EHF (Homo sapiens, UniProt Q9NZC4 1-300); details: protein: recombinant; tags: N-terminal GST; dsDNA, one strand shown
# T5 sequence: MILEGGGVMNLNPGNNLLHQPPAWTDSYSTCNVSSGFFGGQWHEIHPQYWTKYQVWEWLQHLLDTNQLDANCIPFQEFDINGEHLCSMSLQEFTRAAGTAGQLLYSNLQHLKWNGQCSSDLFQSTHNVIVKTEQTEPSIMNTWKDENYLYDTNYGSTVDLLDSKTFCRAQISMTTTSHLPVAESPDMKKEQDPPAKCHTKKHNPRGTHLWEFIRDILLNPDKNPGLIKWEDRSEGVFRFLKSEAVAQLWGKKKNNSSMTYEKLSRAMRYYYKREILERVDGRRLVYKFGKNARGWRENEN
# How it was run: as §1
# [7] = biological target: SPI1 (Homo sapiens, UniProt P17947 1-270); details: protein: recombinant; tags: N-terminal GST; dsDNA, one strand shown
# How it was run: as §1
# [8] = biological target: SPIB (Homo sapiens, UniProt Q01892 1-262); details: protein: recombinant; tags: N-terminal GST; dsDNA, one strand shown
# Sequence of SPIB (Q01892 whole entry): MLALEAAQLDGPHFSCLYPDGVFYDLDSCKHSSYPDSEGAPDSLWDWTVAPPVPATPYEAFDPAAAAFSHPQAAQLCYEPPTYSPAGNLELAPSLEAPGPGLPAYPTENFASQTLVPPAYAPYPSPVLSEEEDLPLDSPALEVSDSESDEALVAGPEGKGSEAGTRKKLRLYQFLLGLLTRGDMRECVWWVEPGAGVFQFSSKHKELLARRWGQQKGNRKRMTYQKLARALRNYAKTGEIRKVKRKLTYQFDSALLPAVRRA
# How it was run: as §1
# [9] = biological target: T6, ELK3 (Homo sapiens, UniProt P41970 1-407); details: protein: recombinant; tags: N-terminal GST; dsDNA, one strand shown
# T6 sequence: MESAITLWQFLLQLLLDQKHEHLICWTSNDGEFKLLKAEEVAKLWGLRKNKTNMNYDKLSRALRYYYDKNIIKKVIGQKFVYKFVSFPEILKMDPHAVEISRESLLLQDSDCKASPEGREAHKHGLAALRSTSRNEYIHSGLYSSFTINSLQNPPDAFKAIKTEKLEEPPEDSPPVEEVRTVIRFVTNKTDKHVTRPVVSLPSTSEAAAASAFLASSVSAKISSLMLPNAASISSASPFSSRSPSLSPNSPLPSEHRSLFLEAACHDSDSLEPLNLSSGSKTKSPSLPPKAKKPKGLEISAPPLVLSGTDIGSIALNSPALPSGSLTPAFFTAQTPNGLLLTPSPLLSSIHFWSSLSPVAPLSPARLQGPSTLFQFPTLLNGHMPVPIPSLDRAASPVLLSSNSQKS
# How it was run: as §1
# [10] = biological target: T7, FEV (Homo sapiens, UniProt Q99581 1-238); details: protein: recombinant; tags: N-terminal GST; dsDNA, one strand shown
# T7 sequence: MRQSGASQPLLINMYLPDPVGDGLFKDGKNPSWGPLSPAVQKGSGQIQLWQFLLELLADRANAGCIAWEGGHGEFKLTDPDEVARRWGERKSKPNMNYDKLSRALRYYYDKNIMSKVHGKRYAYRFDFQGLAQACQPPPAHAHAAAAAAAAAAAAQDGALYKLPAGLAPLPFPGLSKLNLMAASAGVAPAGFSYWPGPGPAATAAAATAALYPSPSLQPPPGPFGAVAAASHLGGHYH
# How it was run: as §1
# [11] = biological target: ETV5 (Homo sapiens, UniProt P41161 1-510); details: protein: recombinant; tags: N-terminal GST; dsDNA, one strand shown
# Sequence of ETV5 (P41161 whole entry): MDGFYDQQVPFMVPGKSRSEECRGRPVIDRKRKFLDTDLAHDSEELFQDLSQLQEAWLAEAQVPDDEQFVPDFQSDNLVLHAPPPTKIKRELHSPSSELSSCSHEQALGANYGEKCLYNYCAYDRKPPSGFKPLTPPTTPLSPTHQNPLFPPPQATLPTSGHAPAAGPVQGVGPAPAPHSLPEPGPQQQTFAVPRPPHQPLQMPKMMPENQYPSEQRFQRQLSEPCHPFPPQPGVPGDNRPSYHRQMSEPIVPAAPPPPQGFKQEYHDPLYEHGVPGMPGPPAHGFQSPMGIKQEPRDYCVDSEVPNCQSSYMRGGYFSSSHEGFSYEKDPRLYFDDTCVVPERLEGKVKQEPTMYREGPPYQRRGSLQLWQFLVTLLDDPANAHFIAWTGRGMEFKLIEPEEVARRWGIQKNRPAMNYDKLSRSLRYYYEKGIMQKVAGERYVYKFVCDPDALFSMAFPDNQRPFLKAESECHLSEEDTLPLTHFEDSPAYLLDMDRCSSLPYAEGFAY
# How it was run: as §1
# [12] = biological target: HSF1 (Homo sapiens, UniProt Q00613 1-529); details: protein: recombinant; tags: N-terminal GST; chain copies: 3; dsDNA, one strand shown
# Sequence of HSF1 (Q00613 whole entry): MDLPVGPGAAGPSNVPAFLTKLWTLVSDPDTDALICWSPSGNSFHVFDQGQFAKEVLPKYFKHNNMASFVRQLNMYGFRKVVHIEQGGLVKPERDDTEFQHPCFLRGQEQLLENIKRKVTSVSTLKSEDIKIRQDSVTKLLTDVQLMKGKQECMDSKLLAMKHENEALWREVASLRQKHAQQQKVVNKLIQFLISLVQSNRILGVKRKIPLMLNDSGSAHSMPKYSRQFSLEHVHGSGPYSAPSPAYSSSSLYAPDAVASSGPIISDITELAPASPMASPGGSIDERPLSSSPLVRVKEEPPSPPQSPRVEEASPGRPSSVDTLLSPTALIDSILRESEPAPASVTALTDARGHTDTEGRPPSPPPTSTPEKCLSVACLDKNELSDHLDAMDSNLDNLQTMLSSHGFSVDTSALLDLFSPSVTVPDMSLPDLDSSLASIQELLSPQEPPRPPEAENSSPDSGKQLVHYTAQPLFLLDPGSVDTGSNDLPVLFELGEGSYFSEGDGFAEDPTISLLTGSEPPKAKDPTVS
# How it was run: as §1
# [13] = biological target: T8, SPIC (Homo sapiens, UniProt Q8N5J4 1-248); details: protein: recombinant; tags: N-terminal GST; dsDNA, one strand shown
# T8 sequence: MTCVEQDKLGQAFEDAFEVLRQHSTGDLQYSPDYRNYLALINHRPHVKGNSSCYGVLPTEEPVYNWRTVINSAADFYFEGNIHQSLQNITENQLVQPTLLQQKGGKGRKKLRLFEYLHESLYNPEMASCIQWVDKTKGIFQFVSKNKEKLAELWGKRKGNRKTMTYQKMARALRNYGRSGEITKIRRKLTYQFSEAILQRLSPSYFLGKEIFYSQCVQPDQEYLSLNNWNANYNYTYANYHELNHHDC
# How it was run: as §1
# [14] = biological target: ELF4 (Homo sapiens, UniProt Q99607 1-663); details: protein: recombinant; tags: N-terminal GST; dsDNA, one strand shown
# Sequence of ELF4 (Q99607 whole entry): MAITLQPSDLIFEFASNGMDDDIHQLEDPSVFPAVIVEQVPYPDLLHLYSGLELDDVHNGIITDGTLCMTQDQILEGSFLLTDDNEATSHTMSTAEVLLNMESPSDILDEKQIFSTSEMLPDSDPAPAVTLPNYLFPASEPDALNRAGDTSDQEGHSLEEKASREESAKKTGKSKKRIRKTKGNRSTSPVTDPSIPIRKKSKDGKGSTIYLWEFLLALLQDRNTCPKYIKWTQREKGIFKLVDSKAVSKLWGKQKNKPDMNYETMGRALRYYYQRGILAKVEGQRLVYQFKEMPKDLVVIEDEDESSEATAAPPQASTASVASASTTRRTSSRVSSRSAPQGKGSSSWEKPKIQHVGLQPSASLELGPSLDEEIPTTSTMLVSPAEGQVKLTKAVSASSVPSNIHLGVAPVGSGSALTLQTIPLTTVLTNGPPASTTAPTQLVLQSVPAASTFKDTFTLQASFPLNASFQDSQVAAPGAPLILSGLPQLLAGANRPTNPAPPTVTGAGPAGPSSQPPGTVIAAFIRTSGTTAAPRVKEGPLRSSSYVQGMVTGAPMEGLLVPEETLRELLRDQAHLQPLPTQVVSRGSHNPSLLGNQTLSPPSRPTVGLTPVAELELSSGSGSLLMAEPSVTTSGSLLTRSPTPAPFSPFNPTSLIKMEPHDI
# How it was run: as §1
# [15] = biological target: T9, ELK4 (Homo sapiens, UniProt P28324-2 1-405); details: protein: recombinant; tags: N-terminal GST; dsDNA, one strand shown
# T9 sequence: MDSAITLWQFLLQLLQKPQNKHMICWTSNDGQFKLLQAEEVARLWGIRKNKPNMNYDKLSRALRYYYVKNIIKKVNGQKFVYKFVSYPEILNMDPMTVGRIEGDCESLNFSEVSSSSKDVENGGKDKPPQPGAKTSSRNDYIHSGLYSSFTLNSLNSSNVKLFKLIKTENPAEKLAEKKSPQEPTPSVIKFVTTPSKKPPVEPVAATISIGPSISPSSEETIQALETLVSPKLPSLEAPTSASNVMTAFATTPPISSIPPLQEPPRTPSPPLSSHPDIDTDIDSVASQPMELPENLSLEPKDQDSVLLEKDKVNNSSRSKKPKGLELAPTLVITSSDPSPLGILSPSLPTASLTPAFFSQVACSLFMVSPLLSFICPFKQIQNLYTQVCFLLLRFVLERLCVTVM
# How it was run: as §1
# [16] = biological target: T10, ETV2 (Homo sapiens, UniProt O00321 1-342); details: protein: recombinant; tags: N-terminal GST; dsDNA, one strand shown
# T10 sequence: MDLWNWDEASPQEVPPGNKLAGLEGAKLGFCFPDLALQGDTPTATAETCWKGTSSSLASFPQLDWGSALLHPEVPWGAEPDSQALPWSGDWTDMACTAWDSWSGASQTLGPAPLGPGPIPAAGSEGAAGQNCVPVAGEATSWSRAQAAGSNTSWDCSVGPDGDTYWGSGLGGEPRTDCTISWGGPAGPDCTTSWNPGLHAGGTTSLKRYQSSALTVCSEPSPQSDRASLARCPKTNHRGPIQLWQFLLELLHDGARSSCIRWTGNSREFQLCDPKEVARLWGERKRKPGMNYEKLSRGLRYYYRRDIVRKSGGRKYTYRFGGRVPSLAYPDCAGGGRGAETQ
# How it was run: as §1
# [17] = biological target: T11, ELF3 (Homo sapiens, UniProt P78545 1-371); details: protein: recombinant; tags: N-terminal GST; dsDNA, one strand shown
# T11 sequence: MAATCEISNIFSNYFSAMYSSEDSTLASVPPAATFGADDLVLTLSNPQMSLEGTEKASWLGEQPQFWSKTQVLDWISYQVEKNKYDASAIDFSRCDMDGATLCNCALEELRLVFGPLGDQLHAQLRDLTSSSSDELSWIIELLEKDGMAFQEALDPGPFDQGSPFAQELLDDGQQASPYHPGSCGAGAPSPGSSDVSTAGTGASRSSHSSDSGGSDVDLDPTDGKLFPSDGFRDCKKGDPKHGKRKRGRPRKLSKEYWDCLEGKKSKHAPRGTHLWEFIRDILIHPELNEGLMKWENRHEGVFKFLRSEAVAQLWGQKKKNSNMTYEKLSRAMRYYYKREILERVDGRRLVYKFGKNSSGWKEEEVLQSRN
# How it was run: as §1
# [18] = biological target: CRX (Homo sapiens, UniProt O43186 1-299); details: protein: recombinant; tags: N-terminal GST; dsDNA, one strand shown
# Sequence of CRX (O43186 whole entry): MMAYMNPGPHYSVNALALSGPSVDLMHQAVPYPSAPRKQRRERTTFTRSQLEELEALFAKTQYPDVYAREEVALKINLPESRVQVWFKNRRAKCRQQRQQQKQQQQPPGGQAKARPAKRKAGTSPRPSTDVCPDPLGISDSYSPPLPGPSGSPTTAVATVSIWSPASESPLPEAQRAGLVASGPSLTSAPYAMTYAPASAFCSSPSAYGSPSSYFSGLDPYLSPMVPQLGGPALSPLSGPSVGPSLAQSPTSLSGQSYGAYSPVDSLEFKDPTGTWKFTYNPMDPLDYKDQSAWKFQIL
# How it was run: as §1
# [19] = biological target: ETV1 (Homo sapiens, UniProt P50549 1-477); details: protein: recombinant; tags: N-terminal GST; dsDNA, one strand shown
# Sequence of ETV1 (P50549 whole entry): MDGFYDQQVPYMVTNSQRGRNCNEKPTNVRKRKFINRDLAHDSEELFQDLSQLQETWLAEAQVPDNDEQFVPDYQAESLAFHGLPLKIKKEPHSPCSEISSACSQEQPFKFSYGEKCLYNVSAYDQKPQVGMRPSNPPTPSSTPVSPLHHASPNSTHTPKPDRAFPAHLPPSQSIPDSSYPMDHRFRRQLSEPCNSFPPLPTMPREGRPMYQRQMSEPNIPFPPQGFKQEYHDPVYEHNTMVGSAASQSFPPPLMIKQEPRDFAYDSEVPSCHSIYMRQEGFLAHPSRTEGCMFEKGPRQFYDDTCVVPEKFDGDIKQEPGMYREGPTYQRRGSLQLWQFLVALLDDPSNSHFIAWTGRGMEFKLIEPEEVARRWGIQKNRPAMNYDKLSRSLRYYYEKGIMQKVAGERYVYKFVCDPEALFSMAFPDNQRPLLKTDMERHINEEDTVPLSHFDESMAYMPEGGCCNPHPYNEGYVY
# How it was run: as §1
sequence,measurement,setting,value
GGTATT,binding signal,[1],"1.2 fold enrichment (6-mer frequency, TF over GST control)"
same,binding signal,[2],"1.17 fold enrichment (6-mer frequency, TF over GST control)"
same,binding signal,[3],"1.23 fold enrichment (6-mer frequency, TF over GST control)"
same,binding signal,[4],"1.24 fold enrichment (6-mer frequency, TF over GST control)"
same,binding signal,[5],"1.18 fold enrichment (6-mer frequency, TF over GST control)"
same,binding signal,[6],"1.19 fold enrichment (6-mer frequency, TF over GST control)"
same,binding signal,[7],"1.16 fold enrichment (6-mer frequency, TF over GST control)"
same,binding signal,[8],"1.2 fold enrichment (6-mer frequency, TF over GST control)"
same,binding signal,[9],"1.15 fold enrichment (6-mer frequency, TF over GST control)"
same,binding signal,[10],"1.1 fold enrichment (6-mer frequency, TF over GST control)"
same,binding signal,[11],"1.16 fold enrichment (6-mer frequency, TF over GST control)"
same,binding signal,[12],"1.39 fold enrichment (6-mer frequency, TF over GST control)"
same,binding signal,[13],"1.14 fold enrichment (6-mer frequency, TF over GST control)"
same,binding signal,[14],"1.12 fold enrichment (6-mer frequency, TF over GST control)"
same,binding signal,[15],"1.14 fold enrichment (6-mer frequency, TF over GST control)"
same,binding signal,[16],"1.12 fold enrichment (6-mer frequency, TF over GST control)"
same,binding signal,[17],"1.1 fold enrichment (6-mer frequency, TF over GST control)"
same,binding signal,[18],"1.66 fold enrichment (6-mer frequency, TF over GST control)"
same,binding signal,[19],"1.16 fold enrichment (6-mer frequency, TF over GST control)"
